TIM10 inh = growth inhibitors of TIM10 yeast strain. S. cerevisiae TIM10 strain growth, BacTiter-Glo luminescence, 24 h. actives 1.4% (n = 330,000). AID 463195. inhibition, % at 10 µM;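 active means inhibition of 40% or more at the single tested concentration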;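 further: wild-type TIM10 isogenic control strain grown at permissive 25 °C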
tim23-1 inh = inhibits growth of tim23-1 mutant yeast; S. cerevisiae tim23-1 growth, BacTiter-Glo luminescence, 24 h; inhibition, % at 20 µM; actives 1.3% (n = 330,000);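 active means growth inhibition of the mutant yeast at or above 50%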;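 further: temperature-sensitive mutant grown at 25 °C; plate controls were DMSO-treated mutant yeast for no effect and medium wells lacking yeast for full effect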
SKKanGAS inh = inhibitors of SKKanGAS S. pyogenes growth in kanamycin (SK-promoter or general growth effect); BacTiter-Glo, 6 h; inhibition, % at 7.5 µM; actives 1.3% (n = 300,000); AID 1662;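 active means mean replicate score, as percent of positive control median, at least 50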;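 further: strain carries kanamycin resistance gene driven by streptokinase promoter and grows in 40 µg/ml kanamycin; loss of luminescence reflects streptokinase promoter inhibition or plain growth inhibition; 0% = median of DMSO wells and 100% = positive control at its reference dose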
NLRP3 yeast inh = NALP3 inhibition in yeast; Yeast reconstituted NLRP3/ASC/caspase-1, beta-gal luminescence, 24 h; inhibition, % at 10 µM; actives 0.39% (n = 330,000); AID 2825;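 active means inhibition of 50% or more; inactive means inhibition below 50%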;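 further: plate controls were induced DMSO wells for no effect and uninduced yeast grown without galactose for full effect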
tim10-1 inh = growth inhibitors of tim10-1 mutant yeast; S. cerevisiae tim10-1 ts strain growth, BacTiter-Glo, 24 h; inhibition, % at 20 µM; actives 2.2% (n = 330,000);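 active means inhibition of at least 40%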;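 further: mutant grown at 25 °C; 0% = DMSO wells with yeast and 100% = wells holding no yeast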
* marks the source's active call; other numbers are inactive results. The list is not random: actives were taken first. Their share in the collection is about 4.6%.

COc1ccc(OC)c(N=C2SCCCN2C(=O)c2ccc(N3C(=O)CCC3=O)cc2)c1 was read as TIM10 inh 6.5, tim23-1 inh 7.1, SKKanGAS inh -5.9, NLRP3 yeast inh 18.1 and tim10-1 inh 0.9.
`CN(C)c1ccc(O)c2c1CC1CC3C(N(C)C)C(=O)C(C(N)=O)=C(O)[C@@]3(O)C(=O)C1=C2O` (some centres not stated) gave TIM10 inh -0.7, tim23-1 inh 6.8, SKKanGAS inh 109.6*, NLRP3 yeast inh 20.8 and tim10-1 inh -5.9.
`CCC[C@@H]1C[C@@]1(CCC)[C@@H](NP(=O)(c1ccccc1)c1ccccc1)c1ccc(C(=O)OC)cc1` gave TIM10 inh 19.7, tim23-1 inh 28.5, SKKanGAS inh 97.0*, NLRP3 yeast inh 9.8 and tim10-1 inh 26.2.
For COc1ccccc1C1CC(=O)Oc2ccc(C(C)(C)C)cc21 (configuration not stated) the results were TIM10 inh 11.0, tim23-1 inh 46.5 and tim10-1 inh 19.4.
O=C(Nc1nc2ccc(SC(F)F)cc2s1)c1ccc(NS(=O)(=O)c2ccc(F)c(F)c2)cc1 was read as TIM10 inh 8.2, tim23-1 inh 3.1, SKKanGAS inh 114.3*, NLRP3 yeast inh 6.9 and tim10-1 inh 11.7.
Screening CC(=O)NC(c1cc(Cl)c2cccnc2c1O)C1CC1 (configuration not stated) returned TIM10 inh 3.8, tim23-1 inh 40.3, NLRP3 yeast inh 30.2 and tim10-1 inh 33.1.
Screening CNC[C@@H]1Oc2ccc(NS(=O)(=O)c3ccc(Cl)cc3)cc2C(=O)N([C@H](C)CO)C[C@@H]1C returned TIM10 inh 4.4, tim23-1 inh 10.0, NLRP3 yeast inh 17.7 and tim10-1 inh -1.0.
For CC1(C)S[C@@H]2[C@H](NC(=O)COc3ccccc3)C(=O)N2C1C(=O)OCC1CCCCC1 (some centres not stated) the results were TIM10 inh 20.5, tim23-1 inh 30.5, SKKanGAS inh 64.0*, NLRP3 yeast inh -3.1 and tim10-1 inh 28.3.
COc1ccc(-c2nc3cnccn3c2NCc2ccccc2)cc1SC1CCCCC1 was read as TIM10 inh 8.4, tim23-1 inh 39.3, SKKanGAS inh 54.8*, NLRP3 yeast inh 28.8 and tim10-1 inh 29.7.
`O=C1[C@@H]2Cc3c([nH]c4ccccc34)CN2C(=O)CN1CCCCCO` gave TIM10 inh 3.9, tim23-1 inh 7.2, SKKanGAS inh -2.8, NLRP3 yeast inh 7.7 and tim10-1 inh 10.0.
Screening Cc1ccc2c(c1)-n1c(nc3cc(F)ccc3c1=O)C(Cc1ccc(O)cc1)NC2=O (configuration not stated) returned TIM10 inh 4.2, tim23-1 inh -13.6, NLRP3 yeast inh -14.6 and tim10-1 inh -3.5.
For CCC(C(=O)NCc1cccnc1)n1nc(C)n2c(cc3occc32)c1=O (configuration not stated) the results were TIM10 inh -7.7, tim23-1 inh -2.2, SKKanGAS inh 3.4, NLRP3 yeast inh 6.6 and tim10-1 inh 9.9.
Screening Cc1ccc(N2CCN(C(=S)c3ccc(N(C)C)cc3)CC2)cc1 returned TIM10 inh 27.3, tim23-1 inh 31.5, SKKanGAS inh -6.4, NLRP3 yeast inh 3.4 and tim10-1 inh 22.9.
CN(CC1COc2ccccc2O1)C(=O)c1cccc(S(=O)(=O)N2CCCC2)c1 (configuration not stated) was read as TIM10 inh -3.4, tim23-1 inh 4.6, NLRP3 yeast inh 13.5 and tim10-1 inh 4.1.
Screening O=C(NNC1=C(C(=O)C(F)(F)F)CCC1)c1ccccc1O returned TIM10 inh -5.1, tim23-1 inh 36.2, SKKanGAS inh 87.0*, NLRP3 yeast inh 6.7 and tim10-1 inh -55.4.
For Cc1ccc2nc(N3C(=O)C(O)=C(C(=O)c4ccco4)C3c3cccs3)sc2c1 (configuration not stated) the results were TIM10 inh 9.9, tim23-1 inh 30.5, SKKanGAS inh 51.7*, NLRP3 yeast inh 23.2 and tim10-1 inh 5.2.
Screening COc1ccc(C(=O)NCc2nnc(SCC(=O)NCc3ccco3)o2)cc1 returned TIM10 inh -3.7, tim23-1 inh 11.8, SKKanGAS inh 3.4, NLRP3 yeast inh -11.9 and tim10-1 inh 10.8.
Screening CSCC(C)N1CCC(N2CCC(C(=O)NCc3ccccn3)CC2)CC1 (configuration not stated) returned TIM10 inh -1.3, tim23-1 inh 6.1, SKKanGAS inh -2.5, NLRP3 yeast inh 4.1 and tim10-1 inh -1.6.
For CN1/C(=C/C(=O)C2CC2)C(C)(C)c2ccccc21 the results were TIM10 inh -21.5, tim23-1 inh 9.8, SKKanGAS inh 6.5, NLRP3 yeast inh 24.8 and tim10-1 inh -2.0.
`Cc1ccc(Nc2nc3nonc3[nH]c2=O)cc1Cl` gave TIM10 inh 0.8, tim23-1 inh 18.1, SKKanGAS inh 106.1*, NLRP3 yeast inh 19.5 and tim10-1 inh 11.8.
